Our source for the Potency and max activation values is PubChem BioAssay (Tox21).

Several values for one entry are separate records, joined by “and”; a condition that tells them apart may be missing. Identical values can stand only once. Results filed as inconclusive are left out. Some structures have more than one record in an assay (separate samples or runs), and their calls can disagree. Activity calls are given as the source filed them. Unless noted, the call rests on the fitted dose curve; in most records, active means well fitted curve in the direction sought with a large enough effect in the repeat runs; inconclusive means weak or mixed curves; inactive means no such curve, though single readings can be large; an effect the other way counts as inactive or inconclusive.

Experiment [1] is described as follows: Caspase-3/7 induction in HepG2 cells by small molecules, qHTS assay (AID 1346978). Further: on the % scale 0 is the no-effect control and ±100 the full control effect; nearly all actives have a fitted effect of over 15% in size. The gist of the method: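 Wild-type HepG2 cells (2,000/well) were settled 5 h at 37 C, 5% CO2, then exposed to compounds in DMSO for 17 h. Caspase-3/7 activity was read by luminescence 30 min after adding Caspase-Glo 3/7 reagent at room temperature.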
Experiment [2] in a line: Caspase-3/7 induction in CHO-K1 cells by small molecules, qHTS assay (AID 1346980). Further: nearly all actives have a fitted effect of over 15% in size. Further: potency means the concentration at half of the fitted maximal effect. The gist of the method:
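Wild-type cells were seeded at 1,500 per well and settled 5 hr at 37 C, 5% CO2, then exposed to DMSO-dissolved compounds for 17 hr. Caspase-Glo 3/7 reagent was added, and luminescence was read after 30min at room temperature.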

Experiment [3] deals with Nuclear receptor subfamily 1 group I member 2 (Homo sapiens) (UniProt O75469). Nature of the experiment: Human pregnane X receptor (PXR) small molecule agonists, qHTS assay (AID 1346982). Further: nearly all actives have a fitted effect of over 35% in size. Further: potency means the concentration at half of the fitted maximal effect. On activation: on the % scale 0 is the no-effect control and ±100 the full control effect. The gist of the method: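 Tox21 qHTS; PXR-Luc HepG2; compounds pinned from DMSO; 24 hr, 37 C; ONE-Glo luciferase detection, 30 min room temperature.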
Sequence of Nuclear receptor subfamily 1 group I member 2 (Homo sapiens) (O75469 whole entry, looked up): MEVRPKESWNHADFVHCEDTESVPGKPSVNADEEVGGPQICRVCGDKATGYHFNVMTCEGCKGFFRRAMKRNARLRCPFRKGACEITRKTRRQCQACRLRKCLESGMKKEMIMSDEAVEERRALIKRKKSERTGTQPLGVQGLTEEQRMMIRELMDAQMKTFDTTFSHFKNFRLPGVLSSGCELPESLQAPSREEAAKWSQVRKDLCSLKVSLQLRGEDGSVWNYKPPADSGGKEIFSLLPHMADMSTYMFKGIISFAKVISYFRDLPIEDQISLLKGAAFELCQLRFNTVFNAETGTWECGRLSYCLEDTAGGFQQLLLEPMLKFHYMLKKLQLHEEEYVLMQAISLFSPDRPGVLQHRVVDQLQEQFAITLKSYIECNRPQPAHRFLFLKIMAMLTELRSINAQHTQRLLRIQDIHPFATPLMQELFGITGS
Experiment [4] concerns the target Cytochrome P450 2C19 (Homo sapiens) (UniProt P33261). The experiment can be described thus: Cytochrome P450 Family 2 Subfamily C Member 19 (CYP2C19) small molecule antagonists: luciferase reporter qHTS assay (AID 1671197). Further: nearly all actives have a fitted effect of over 65% in size. Further: potency means the concentration at half of the fitted maximal effect. The gist of the method:
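P450-Glo CYP2C19 system: enzyme-substrate mix with compound 10 min at room temperature, then NADPH regeneration solution, 1 h at 37C. Proluciferin-to-luciferin conversion detected by luminescence after 20 min with detection reagent; ketoconazole as positive control.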

In experiment [5] the target is Cytochrome P450 2C9 (Homo sapiens) (UniProt P11712). The experiment can be described thus: Cytochrome P450 Family 2 Subfamily C Member 9 (CYP2C9) small molecule antagonists: luciferase reporter qHTS assay (AID 1671198). Further: nearly all actives have a fitted effect of over 50% in size. Further: potency means the concentration at half of the fitted maximal effect. An outline of the steps:
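CYP2C9 activity was measured with a P450-Glo proluciferin substrate. Enzyme–substrate mix was held with compound for 10 min at room temperature, then NADPH regeneration solution was added for 1 h at 37C. Luciferin product was read as luminescence.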

Experiment [6] deals with Voltage-gated inwardly rectifying potassium channel KCNH2 (Homo sapiens) (UniProt Q12809). Nature of the experiment: Human Ether-a-go-go-Related Gene (hERG) channel small molecule antagonists: fluorescence cell-based qHTS assay (AID 1671200). Further: nearly all actives have a fitted effect of over 50% in size. Further: potency means the concentration at half of the fitted maximal effect. An outline of the steps:
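Thallium flux as potassium surrogate: FluxOR II dye loaded 1 h at room temperature into hERG-expressing U2OS cells, then stimulus buffer added after 10 min. Kinetic 480 nm excitation/540 nm emission read, 2 min.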

Experiment [7] addresses Cytochrome P450 3A4 (Homo sapiens) (UniProt P08684). The experiment can be described thus: Cytochrome P450 Family 3 Subfamily A Member 4 (CYP3A4) small molecule antagonists: luciferase reporter qHTS assay (AID 1671201). Further: nearly all actives have a fitted effect of over 50% in size. Further: potency means the concentration at half of the fitted maximal effect. An outline of the steps:
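Recombinant human CYP3A4 converts a proluciferin substrate to luciferin over 1 h at room temperature after NADPH regeneration solution is added (compound preincubated 10 min); detection reagent stops reaction, luminescence read 20 min later as relative units.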

The nature of experiment [8]: Caspase-3/7 induction in HepG2 cells by small molecules, qHTS cell viability counter screen (AID 1346981). Further: series mostly up to about 92 µM; on the % scale 0 is the no-effect control and ±100 the full control effect; nearly all actives have a fitted effect of over 30% in size. The gist of the method: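 After a 5-hr attachment period at 37 C and 5% CO2, wild-type HepG2 cells received compounds in DMSO. Sixteen hours later CellTiter-Fluor was dispensed and the fluorescent signal quantified after a further hour.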
The target in experiment [9] is Acetylcholinesterase (Homo sapiens) (UniProt P22303). Nature of the experiment: Acetylcholinesterase (AChE) small molecule antagonists: colormetric cell-based qHTS assay (AID 1347395; calls by dose curve; further: nearly all actives have a fitted effect of over 30% in size; further: potency means the concentration at half of the fitted maximal effect). The gist of the method:
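Colorimetric readout: DTNB quantifies thiocholine from acetylthiocholine hydrolysed by endogenous AChE of SH-SY5Y cells (2,000/well, plated overnight). Compound pretreatment 30 min, substrate incubation 90 min, both 37 C.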

Experiment [10] shares this target. The experiment can be described thus: Acetylcholinesterase (AChE) small molecule antagonists: fluorescence cell-based qHTS assay (AID 1347398; calls by dose curve; further: nearly all actives have a fitted effect of over 50% in size; further: potency means the concentration at half of the fitted maximal effect). As to conditions: Potency: AChE activity. An outline of the steps:
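Cellular AChE inhibition: SH-SY5Y cells treated with test chemical for 30 min at 37 C, then acetylthiocholine hydrolysis followed over 40 min at room temperature via thiocholine-reactive Thiolite Green fluorescence (490/520 nm).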

Experiment [11] shares this target. The experiment can be described thus: Acetylcholinesterase (AChE) small molecule antagonists: enzyme-based qHTS assay with human liver microsomes (AID 1347399; calls by dose curve; further: nearly all actives have a fitted effect of over 60% in size; further: potency means the concentration at half of the fitted maximal effect). Particulars: Potency: qHTS inhibition. An outline of the steps:
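Recombinant human AChE (50 mU/mL in the enzyme mix) and human liver microsomes (0.25 mg/mL final) were preincubated with compound and NADPH (0.25 mg/mL final) for 30 min at 37 C. Acetylthiocholine/DTNB was then added; thiocholine was read colorimetrically after 10 min at room temperature.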

Experiment [12] concerns the target Cytochrome P450 1A2 (Homo sapiens) (UniProt P05177). The experiment can be described thus: Cytochrome P450 Family 1 Subfamily A Member 2 (CYP1A2) small molecule antagonists: luciferase reporter qHTS assay (AID 1671199). Further: nearly all actives have a fitted effect of over 50% in size. Further: potency means the concentration at half of the fitted maximal effect. An outline of the steps: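 Room-temperature CYP1A2 reaction with proluciferin substrate: compounds added from DMSO, 10 min preincubation, NADPH regeneration for 1 h. Luciferin detection reagent then added; luminescence recorded as RLU.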

The target in experiment [13] is Acetylcholinesterase (Homo sapiens) (UniProt P22303). The experiment can be described thus: Acetylcholinesterase (AChE) small molecule antagonists: enzyme-based qHTS assay (AID 1347397; calls by dose curve; further: on the % scale 0 is the no-effect control and ±100 the full control effect; nearly all actives have a fitted effect of over 55% in size). Particulars: Potency: AChE enzyme activity inhibition. An outline of the steps: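 Tox21 library chemicals are tested in qHTS format against recombinant human AChE. The enzyme, dispensed at 50 mU/mL, sits with compound for 30 min at room temperature. A DTNB–acetylthiocholine cocktail follows, and colour is read after 10 min.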
Sequence of Acetylcholinesterase (Homo sapiens) (P22303 whole entry, looked up): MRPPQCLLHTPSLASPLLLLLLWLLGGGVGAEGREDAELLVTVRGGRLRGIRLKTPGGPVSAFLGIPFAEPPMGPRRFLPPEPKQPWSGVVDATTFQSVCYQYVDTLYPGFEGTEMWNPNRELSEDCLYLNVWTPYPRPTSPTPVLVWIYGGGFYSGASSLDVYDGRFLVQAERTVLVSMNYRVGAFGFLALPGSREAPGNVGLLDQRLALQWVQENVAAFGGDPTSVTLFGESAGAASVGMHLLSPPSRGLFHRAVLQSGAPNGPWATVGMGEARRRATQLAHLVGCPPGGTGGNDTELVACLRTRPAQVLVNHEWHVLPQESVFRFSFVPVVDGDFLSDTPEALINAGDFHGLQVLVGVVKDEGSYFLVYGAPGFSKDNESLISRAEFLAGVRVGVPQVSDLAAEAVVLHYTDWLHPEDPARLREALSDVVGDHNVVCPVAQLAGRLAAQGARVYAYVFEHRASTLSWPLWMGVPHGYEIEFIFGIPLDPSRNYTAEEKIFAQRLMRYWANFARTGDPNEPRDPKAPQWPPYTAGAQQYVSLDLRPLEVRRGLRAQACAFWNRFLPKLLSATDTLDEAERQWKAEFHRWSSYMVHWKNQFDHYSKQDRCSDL

For experiment [14], the target named is Cytochrome P450 2D6 (Homo sapiens) (UniProt P10635). Nature of the experiment: Cytochrome P450 Family 2 Subfamily D Member 6 (CYP2D6) small molecule antagonists: luciferase reporter qHTS assay (AID 1671196). Further: nearly all actives have a fitted effect of over 50% in size. Further: potency means the concentration at half of the fitted maximal effect. An outline of the steps: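 Room-temperature luminescent CYP2D6 activity assay: compound preincubated 10 min with enzyme–substrate mix, NADPH-initiated reaction 1 h, detection reagent 20 min before reading.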
Sequence of Cytochrome P450 2D6 (Homo sapiens) (P10635 whole entry, looked up): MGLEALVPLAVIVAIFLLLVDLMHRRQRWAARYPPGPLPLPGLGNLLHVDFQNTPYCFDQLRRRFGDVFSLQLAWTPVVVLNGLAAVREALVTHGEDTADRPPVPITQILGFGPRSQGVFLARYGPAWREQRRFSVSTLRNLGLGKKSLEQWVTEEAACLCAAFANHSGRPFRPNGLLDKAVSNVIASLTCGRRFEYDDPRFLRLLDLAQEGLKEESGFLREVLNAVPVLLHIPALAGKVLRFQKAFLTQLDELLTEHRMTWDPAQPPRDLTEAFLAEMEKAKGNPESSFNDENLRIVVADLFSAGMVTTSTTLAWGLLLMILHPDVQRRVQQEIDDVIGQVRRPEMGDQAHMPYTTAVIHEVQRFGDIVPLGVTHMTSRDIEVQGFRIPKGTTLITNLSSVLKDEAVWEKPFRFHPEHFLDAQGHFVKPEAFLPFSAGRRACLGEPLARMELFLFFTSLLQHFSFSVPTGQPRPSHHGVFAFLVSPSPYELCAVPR

Experiment [15] addresses Nuclear receptor subfamily 1 group I member 2 (Rattus norvegicus) (UniProt Q9R1A7). The experiment can be described thus: Rat pregnane X receptor (rPXR) activation by small molecules, qHTS assay (AID 1346983). Further: on the % scale 0 is the no-effect control and ±100 the full control effect; nearly all actives have a fitted effect of over 20% in size. Particulars: rPXR luciferase reporter cells, One-Glo luminescence, 24 h; max activation: stronger effect = higher value. An outline of the steps:
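Cell-based rPXR luciferase reporter assay, 2,000 cells per well, rested 5hr at 37 C before compound addition in DMSO, then 24 hr at 37 C. One-Glo reagent was added and luminescence read after 30 min at room temperature.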

In experiment [16] the target is Nuclear receptor subfamily 1 group I member 2 (Homo sapiens) (UniProt O75469). Nature of the experiment: CYP3A4 induction through human pregnane X receptor (PXR) by small molecules, qHTS assay (AID 1346984). Further: on the % scale 0 is the no-effect control and ±100 the full control effect; nearly all actives have a fitted effect of over 40% in size. The gist of the method:
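Cells (DPX-2; HepG2 with PXR element plus CYP3A4-promoter luciferase) settled 5hr, then were treated 24hr at 37C. A 3hr, 3uM-final Luciferin-IPA step preceded luminescence measurement with One-Glo.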

A short description of experiment [17]: Caspase-3/7 induction in CHO-K1 cells by small molecules, qHTS cell viability counter screen (AID 1346979). Further: potency means the concentration at half of the fitted maximal effect; nearly all actives have a fitted effect of over 35% in size. An outline of the steps:
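Cytotoxicity counter screen: CellTiter-Fluor added to compound-treated wild-type CHO-K1 cells at 16 h (37C, 5% CO2), fluorescence measured 1 h later; same wells as caspase-3/7 measurement.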

Sequence of Cytochrome P450 2C19 (Homo sapiens) (P33261 whole entry, looked up): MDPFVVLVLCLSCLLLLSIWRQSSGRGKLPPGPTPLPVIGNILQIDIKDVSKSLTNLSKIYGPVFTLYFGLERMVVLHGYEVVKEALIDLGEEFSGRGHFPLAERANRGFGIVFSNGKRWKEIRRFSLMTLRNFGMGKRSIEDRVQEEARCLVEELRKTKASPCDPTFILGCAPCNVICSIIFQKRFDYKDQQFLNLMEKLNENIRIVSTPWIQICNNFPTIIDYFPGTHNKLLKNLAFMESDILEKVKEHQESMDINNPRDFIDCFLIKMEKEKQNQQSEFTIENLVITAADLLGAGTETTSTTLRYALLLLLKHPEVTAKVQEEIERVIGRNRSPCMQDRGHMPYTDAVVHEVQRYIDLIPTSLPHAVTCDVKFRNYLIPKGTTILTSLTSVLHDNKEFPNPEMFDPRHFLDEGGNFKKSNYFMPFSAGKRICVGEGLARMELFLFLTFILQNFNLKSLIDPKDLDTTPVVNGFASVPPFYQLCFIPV
Sequence of Cytochrome P450 3A4 (Homo sapiens) (P08684 whole entry, looked up): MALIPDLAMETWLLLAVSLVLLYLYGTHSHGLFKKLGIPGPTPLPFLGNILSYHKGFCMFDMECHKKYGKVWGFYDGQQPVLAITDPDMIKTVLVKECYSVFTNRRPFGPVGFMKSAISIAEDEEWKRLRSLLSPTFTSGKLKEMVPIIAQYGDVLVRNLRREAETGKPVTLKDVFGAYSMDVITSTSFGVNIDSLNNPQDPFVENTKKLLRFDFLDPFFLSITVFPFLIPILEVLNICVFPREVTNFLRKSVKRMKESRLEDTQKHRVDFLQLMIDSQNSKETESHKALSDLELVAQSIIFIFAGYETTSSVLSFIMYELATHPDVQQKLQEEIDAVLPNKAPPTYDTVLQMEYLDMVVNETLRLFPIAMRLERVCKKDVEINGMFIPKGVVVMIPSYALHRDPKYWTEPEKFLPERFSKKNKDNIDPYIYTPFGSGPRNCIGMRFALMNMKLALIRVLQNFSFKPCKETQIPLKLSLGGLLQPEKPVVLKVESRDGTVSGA
Sequence of Voltage-gated inwardly rectifying potassium channel KCNH2 (Homo sapiens) (Q12809 whole entry, looked up): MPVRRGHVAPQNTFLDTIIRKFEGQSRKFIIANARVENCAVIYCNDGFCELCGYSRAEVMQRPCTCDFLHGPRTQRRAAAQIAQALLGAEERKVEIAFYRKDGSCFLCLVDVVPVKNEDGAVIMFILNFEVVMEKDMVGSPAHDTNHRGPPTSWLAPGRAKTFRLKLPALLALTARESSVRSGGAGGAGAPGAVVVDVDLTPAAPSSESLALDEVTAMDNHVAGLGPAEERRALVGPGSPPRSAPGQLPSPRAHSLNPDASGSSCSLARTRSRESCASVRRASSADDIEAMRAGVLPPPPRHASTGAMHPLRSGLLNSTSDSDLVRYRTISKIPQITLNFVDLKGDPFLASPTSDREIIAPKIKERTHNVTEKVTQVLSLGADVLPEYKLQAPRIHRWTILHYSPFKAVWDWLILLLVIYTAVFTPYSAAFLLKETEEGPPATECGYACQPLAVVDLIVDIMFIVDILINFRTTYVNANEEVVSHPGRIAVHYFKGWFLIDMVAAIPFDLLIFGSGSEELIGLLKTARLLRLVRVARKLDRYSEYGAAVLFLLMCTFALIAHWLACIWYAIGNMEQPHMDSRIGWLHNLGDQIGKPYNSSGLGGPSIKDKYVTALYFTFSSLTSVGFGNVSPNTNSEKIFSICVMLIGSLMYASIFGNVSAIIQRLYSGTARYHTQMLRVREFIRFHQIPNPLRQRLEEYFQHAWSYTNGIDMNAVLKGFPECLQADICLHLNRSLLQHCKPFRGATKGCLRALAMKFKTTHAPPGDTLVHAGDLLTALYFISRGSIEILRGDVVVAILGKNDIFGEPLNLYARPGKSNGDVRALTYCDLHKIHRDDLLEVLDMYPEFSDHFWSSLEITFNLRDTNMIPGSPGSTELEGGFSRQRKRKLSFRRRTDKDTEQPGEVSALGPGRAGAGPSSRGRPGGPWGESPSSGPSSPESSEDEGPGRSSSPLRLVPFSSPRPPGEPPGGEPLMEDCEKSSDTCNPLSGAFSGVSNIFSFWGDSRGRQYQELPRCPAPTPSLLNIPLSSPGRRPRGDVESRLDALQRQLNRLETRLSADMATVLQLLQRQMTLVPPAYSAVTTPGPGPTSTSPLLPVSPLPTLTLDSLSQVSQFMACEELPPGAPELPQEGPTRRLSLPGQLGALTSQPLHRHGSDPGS
Sequence of Cytochrome P450 1A2 (Homo sapiens) (P05177 whole entry, looked up): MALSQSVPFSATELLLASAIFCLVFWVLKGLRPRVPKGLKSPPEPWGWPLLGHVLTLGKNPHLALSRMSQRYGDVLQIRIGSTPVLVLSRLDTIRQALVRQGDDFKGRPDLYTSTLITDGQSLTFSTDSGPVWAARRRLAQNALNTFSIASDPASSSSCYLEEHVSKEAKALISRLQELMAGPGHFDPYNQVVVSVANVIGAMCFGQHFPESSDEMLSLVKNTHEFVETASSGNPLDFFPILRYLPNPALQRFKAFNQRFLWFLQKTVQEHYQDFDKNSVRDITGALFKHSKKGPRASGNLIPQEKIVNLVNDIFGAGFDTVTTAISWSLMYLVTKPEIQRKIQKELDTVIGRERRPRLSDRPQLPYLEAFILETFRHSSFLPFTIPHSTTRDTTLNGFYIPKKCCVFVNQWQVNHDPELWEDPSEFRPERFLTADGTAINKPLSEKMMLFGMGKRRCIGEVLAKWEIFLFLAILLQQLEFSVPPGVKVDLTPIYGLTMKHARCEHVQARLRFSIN
Sequence of Cytochrome P450 2C9 (Homo sapiens) (P11712 whole entry, looked up): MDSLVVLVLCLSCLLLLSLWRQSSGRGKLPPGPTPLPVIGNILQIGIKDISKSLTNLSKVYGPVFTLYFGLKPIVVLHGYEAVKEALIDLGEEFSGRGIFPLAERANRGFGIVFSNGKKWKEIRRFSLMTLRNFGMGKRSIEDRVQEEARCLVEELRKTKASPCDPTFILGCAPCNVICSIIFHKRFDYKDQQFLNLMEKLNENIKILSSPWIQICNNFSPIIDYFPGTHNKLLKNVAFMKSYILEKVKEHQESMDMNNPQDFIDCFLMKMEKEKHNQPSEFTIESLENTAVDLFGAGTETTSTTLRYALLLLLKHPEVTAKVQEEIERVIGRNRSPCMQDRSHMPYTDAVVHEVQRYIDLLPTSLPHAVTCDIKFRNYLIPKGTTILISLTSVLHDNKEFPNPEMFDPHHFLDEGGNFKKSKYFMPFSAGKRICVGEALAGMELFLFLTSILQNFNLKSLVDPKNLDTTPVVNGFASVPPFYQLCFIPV

As to `CCCC[N+]1(C)CCCC1` (tested in a mixture with another compound), the Potency entry in experiment [1], in [2], in [4], in experiment [5], in experiment [6] and in [7] was “inactive” each time. Moreover, the Potency in experiment [3] was 69.4 µM (active).
On to `CCOC(=O)CCN(SN(C)C(=O)Oc1cccc2c1OC(C)(C)C2)C(C)C`, for which the Potency entry in [1], in [2] and in experiment [8] was “inactive” in each case. Besides, the Potency in experiment [9] was 0.252 µM (active); in [10], 0.1 µM (active); in experiment [11], 0.796 µM (active); in experiment [4], 17.8 µM (active); in experiment [5], 12.6 µM (active); in experiment [12], 22.4 µM (active). Also, in [7], the Potency was 10 µM (active).
Take `CSC1=N[C@@](C)(c2ccccc2)C(=O)N1Nc1ccccc1`: the Potency result in [1], in experiment [2], in [9], in [13], in experiment [10] and in experiment [11] was “inactive” each time. Moreover, the Potency result in experiment [6] was “inactive”. Besides, the Potency was 35.6 µM (active) in experiment [5] and 31.7 µM (active) in [7].
In the case of `CC(=O)[O-].CC(=O)[O-].O.O.[Zn+2]`, the Potency entry in [1], in experiment [2], in [8] and in experiment [6] was “inactive” throughout.
As for `CCN(CC)Cc1nccn1-c1ccc([N+](=O)[O-])cc1C(=O)c1ccccc1Cl`, the Potency result in experiment [1], in experiment [2], in [9], in experiment [13], in experiment [10] and in experiment [11] was “inactive” in each case. Further, the Potency entry in experiment [5] was “inactive”. For the same compound, the values for the Potency in experiment [3], in experiment [14] and in experiment [6] were 10.6 µM (active), 3.09 µM (active) and 5.35 µM (active), respectively.
On to `Clc1ccc(C2(Cn3cncn3)OCCO2)c(Cl)c1`, for which the Potency entry in [1], in experiment [2], in experiment [16], in experiment [13], in experiment [10] and in experiment [11] was “inactive” in each case. The Potency result in [6] is “inactive”. Besides, the max activation in [15] is -0.146% (inactive). For the same compound, the Potency is 63.3 µM (active) in experiment [14], 17.8 µM (active) in experiment [5], 28.3 µM (active) in [12] and 0.502 µM (active) in experiment [7].
In the case of `Clc1ccc(C(Cl)(Cl)Cl)cc1Cl`, the Potency entry in experiment [2], in experiment [9], in experiment [13], in [11], in [14] and in [5] was “inactive” throughout. For the same compound, the Potency entry in experiment [6] is “inactive”. Besides, in experiment [3], the Potency is 30 µM (active).
Take `O=S1OCC2C(CO1)C1(Cl)C(Cl)=C(Cl)C2(Cl)C1(Cl)Cl` (stereo not given): the Potency in experiment [17] was 61.2 µM (active) and 68.5 µM (active); in experiment [3], 24.4 µM (active) and inactive; in experiment [14], 4 µM (active); in [5] it was 35.6 µM (active) and 31.7 µM (active); in experiment [6] it was 21.9 µM (active) and 27.5 µM (active); in experiment [7], 283 nM (active) and 633 nM (active). The Potency result in [2], in experiment [9], in experiment [13], in [10], in [11] and in [12] was “inactive” each time.
On to `CCOP(=O)(OCC)Oc1nc(Cl)c(Cl)cc1Cl`, for which the Potency result in experiment [1], in experiment [2], in experiment [8], in [6] and in experiment [7] was “inactive” throughout. The Potency in experiment [3] was 54.2 µM (active); in [4], 3.15 µM (active); in experiment [5], 35.4 µM (active); in experiment [12], 1.58 µM (active).
With `CCCCCCC[CH2][Sn]([Cl])([Cl])[CH2]CCCCCCC`, the Potency is 54.4 µM (active) in [17], 68.5 µM (active) in [2] and 35.6 µM (active) in experiment [12]. In addition, the Potency result in experiment [8], in experiment [9], in experiment [13], in experiment [10], in [11] and in experiment [4] was “inactive” throughout. The Potency result in [6] and in experiment [7] was “inactive” each time.
Consider `Nc1nc(N)c(N)c(N)n1`, for which the Potency result in [1], in experiment [2], in [3], in experiment [9], in [10] and in experiment [11] was “inactive” throughout. Besides, the Potency entry in experiment [14], in experiment [5], in experiment [6] and in experiment [7] was “inactive” in each case. For the same compound, the Potency in experiment [12] is 35.7 µM (active).
In the case of `Clc1ccc(C(c2ccc(Cl)cc2)C(Cl)Cl)cc1`, the Potency entry in experiment [1], in experiment [8], in experiment [9], in experiment [13], in experiment [10] and in experiment [11] was “inactive” throughout. In addition, the Potency result in [7] was “inactive”. In addition, the Potency in [3] was 19.6 µM (active); in [14], 64.3 µM (active); in experiment [5] it was 5.11 µM (active) and 6.33 µM (active); in experiment [12] it was 6.43 µM (active) and 8.94 µM (active); in experiment [6], 24.9 µM (active) and 19.5 µM (active).
